Compound activity: PubChem, several laboratories
Compounds with a hit are over-represented: about 3.8% of the library has one in this group of screens.
Cardio protect: modulators protecting cardiomyocytes from myocardial damage; 360,000 tested, 0.63% active; H9c2 cardiomyocytes, H2O2 injury protection, ATPLite, 2 h; protection from H2O2 cell death, % at 20 µM;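 active = compounds giving at least 50% protection of heart cells from peroxide-induced death in the single-dose screen, raw or plate-pattern-corrected value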;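 also: 0% = DMSO wells with peroxide and 100% = DMSO wells without peroxide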
aDG glyco act: increases alpha dystroglycan glycosylation. Pro5-aDG cells, alpha-DG glycosylation AlphaScreen (IIH6); 0% Pro5, 100% B10-LARGE cell signal. activation, % at 10 µM. 360,000 tested, 0.22% active;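 active = activation of at least 8% versus controls, or a plate z-score of at least 8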;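 also: Pro5 are CHO cells carrying HIG-tagged alpha-DG that lacks glycosylation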
CR mimetic SO: caloric restriction mimetics inhibiting age-related superoxide in yeast | S. cerevisiae aged cells, superoxide DHE fluorescence; active compounds read low | superoxide response (% of plate mean), % at 10 µM | 330,000 tested, 0.18% active | AID 2690;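 active = superoxide response under a set limit, about three screen SD below normal, cut at about 65% in these data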;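 also: yeast aged for seven days with compound at 30 °C before DHE staining; 100% = average MFI of all compound-treated wells on the plate with controls excluded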
MPTP block: permeability transition pore inhibition. isolated mouse mitochondria, Ca2+ swelling absorbance, 30 min. inhibition, % at 10 µM. 360,000 tested, 1.4% active;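 active = inhibition of 50% or more, scaled per plate between neutral and stimulator controls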;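 also: 0% = DMSO wells given calcium and 100% = 1 mM EGTA wells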
SUMO Mot1 rescue: inhibitors of SUMOylation pathway: yeast Mot1-301 growth rescue. growth rescue, % at 18.8 µM. S. cerevisiae Mot1-301 growth rescue, ATP luminescence, 38.5C; percent above DMSO median, 100 means doubled. 320,000 tested, 1% active;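 active = every valid replicate shows activation above 250% relative to neutral control wells; inactive = the rest, any valid replicate at or below 250%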;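 also: OY570 slx delta 5 strain wells were the positive control but not used for scaling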
FAS-TE inh: inhibitors of human fatty acid synthase thioesterase domain; AID 602261; 360,000 tested, 0.67% active; inhibition, % at 15 µM; recombinant FAS-TE, OMFH fluorogenic substrate, fluorescence endpoint; P49327;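 active = compounds whose normalised, plate-corrected inhibition of enzyme fluorescence in the single-dose primary screen is 50% or more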;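 also: 0% = DMSO with enzyme and 100% = substrate without enzyme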
FAS-TE inh conf: confirmation of human fatty acid synthase thioesterase inhibitors; 2,300 tested, 45% active; inhibition, % at 15 µM; shares compounds with FAS-TE inh; recombinant FAS-TE, OMFH fluorogenic substrate, fluorescence;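 active = compounds inhibiting the enzyme by at least 50% at 15 µM in any one of the replicates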;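 also: 0% = enzyme with DMSO only and 100% = wells lacking enzyme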
* = called active by the depositor; nt = no result shown.

SMILES | Cardio protect | aDG glyco act | CR mimetic SO | MPTP block | SUMO Mot1 rescue | FAS-TE inh | FAS-TE inh conf
CS(=O)(=O)c1ccc2nc(NC(=O)c3cc(-c4ccccc4)nn3-c3ccccc3)sc2c1 | 22 | 0 | 110 | 2 | 5 | 86* | 12
O=C(NCc1cc(Cl)cc(Cl)c1)c1csc(COCCO)n1 | -2 | 0 | nt | 0 | nt | -9 | nt
COc1ccc(C2(CNC(=O)c3cccc([N+](=O)[O-])c3)CCCCC2)cc1OC | -1 | 0 | 118 | 9 | 8 | 51* | 70*
CCOC(=O)C1(CCOc2ccccc2)CCN(Cc2ccc(OC)c(O)c2)CC1 | -10 | 0 | 93 | 9 | 22 | -2 | nt
COc1ccc(-c2cc(=O)oc3c(C)c(OCc4nn[nH]n4)ccc23)cc1 | 30 | 0 | 89 | 2 | -5 | 62* | 69*
CCOC(=O)c1ccc(-n2cnc(-c3ccc([N+](=O)[O-])cc3)c2)cc1 | -6 | 0 | nt | 1 | nt | 14 | nt
Cc1ccc(NC(=O)c2cc(S(=O)(=O)N(C)C)ccc2N2CCCC2)cc1F | -2 | 0 | 106 | 2 | -2 | 51* | 58*
CC(C)(C)c1ccc(/C=C2\CCn3c2nc2cc(C(=O)O)ccc2c3=O)cc1 | 10 | 0 | 95 | 1 | -8 | 84* | 88*
COc1cc(NC(=S)N2CCC(C(O)(c3ccccc3)c3ccccc3)CC2)cc(OC)c1 | -6 | 1 | 179 | 6 | -22 | 53* | 32
COc1ccc(C(=O)COC(=O)c2cc(S(=O)(=O)N3CCCCC3)ccc2N2CCOCC2)c(OC)c1 | 3 | 0 | 87 | -2 | 4 | 73* | 3
CCOC(=O)N1CCN(C(=O)C[C@@H]2C[C@@]3(C(=O)OC)CC(C)(C)CC=C3N(Cc3ccccc3)C2=O)CC1 | nt | 0 | nt | -2 | nt | nt | nt
N/C(=N\OC(=O)CCC1CCCCC1)c1cccc([N+](=O)[O-])c1 | -11 | 0 | 142 | 6 | -10 | 67* | 66*
CCc1ccc(C(=O)NNc2cc(Cl)ccc2Cl)cc1 | -8 | 0 | 88 | 15 | 60 | 50* | 14
CC1CCCN(C(=O)N2c3ccccc3Sc3ccccc32)C1 (stereo not given) | -21 | 0 | 78 | -1 | 569 | 27 | nt
COc1ccccc1C(=O)COC(=O)c1cc([N+](=O)[O-])ccc1N1CCOCC1 | 13 | 0 | 96 | -1 | -3 | 68* | 34*
Cc1ccc(O)c(NC(=O)c2cc([N+](=O)[O-])ccc2Cl)c1 | 3 | 1 | 130 | 0 | 3 | 54* | 60*
COc1ccc(OC)c(-c2nc3cc4ccccc4cc3nc2-c2ccccc2)c1 | -8 | 0 | 97 | 3 | -5 | 53* | 14
CC1=C(C(=O)Nc2nc3ccccc3s2)C(c2ccco2)C(C#N)=C(SCC(=O)NC2CCCCC2)N1 (stereo not given) | -10 | 2 | 87 | 5 | -7 | 77* | -3
COc1cccc(CN2CC(C(=O)N(C)CCCC3CCCC3)CCC2=O)c1 (stereo not given) | -6 | 0 | 124 | -1 | 2 | -2 | nt
O=S(=O)(/N=C(\Sc1ccccc1)c1ccccc1)c1ccc(Cl)cc1 | 43 | 0 | 126 | -4 | -15 | 66* | 41
COC(=O)C(C(=O)OC)c1ccc(N)cc1 | 2 | 0 | 96 | 2 | 56 | -4 | nt
C[C@@H](NC(=O)c1[nH]cnc1C(=O)Nc1ccc(Cl)cc1)c1ccccc1 | 5 | 0 | 115 | 0 | -12 | 64* | 63*
O=C1CCCCC1(O)Cc1ccc2c(c1)OCO2 (stereo not given) | 9 | 0 | nt | -1 | nt | -6 | nt
CCN(CC)C(=O)c1cccc(NC(=O)c2ccccc2OCc2c(C)noc2C)c1 | -2 | 0 | 120 | -1 | -4 | -3 | nt
O=C(COC(=O)c1cccc([N+](=O)[O-])c1)NCc1cccs1 | -8 | 0 | 99 | 0 | 8 | 52* | 63*
SMILES | Cardio protect | aDG glyco act | CR mimetic SO | MPTP block | SUMO Mot1 rescue | FAS-TE inh | FAS-TE inh conf
Cc1cc(NC(=O)CC(C)(C)C)nc2c1c(=O)oc1ccccc12 | 5 | 0 | 100 | 3 | -3 | -2 | nt
O=[N+]([O-])c1cc(-c2nnc(C34CC5CC(CC(C5)C3)C4)o2)cc([N+](=O)[O-])c1 | 0 | 1 | 92 | 2 | 16 | 53* | 12
Cc1nc2ccc(NC(=O)c3cc([N+](=O)[O-])cc([N+](=O)[O-])c3Cl)cc2s1 | -12 | 0 | 93 | 7 | 60 | 70* | 89*
O=C(NCC1CCCCC1)c1cc([N+](=O)[O-])ccc1Cl | -3 | 0 | 112 | -1 | 95 | 51* | 56*
Cc1ccc(S(=O)(=O)N(C)C[C@@H]2Oc3c(NC(=O)C4CC4)cccc3C(=O)N([C@@H](C)CO)C[C@@H]2C)cc1 | -1 | 0 | 102 | 3 | 10 | -5 | nt
NC(=O)C1CCN(c2ccc(S(=O)(=O)N3CCCCC3)cc2[N+](=O)[O-])CC1 | -4 | 0 | 107 | -2 | 1 | -6 | nt
CCC1CCCCN1C(=O)c1cc(COc2ccc(-n3cncn3)cc2)on1 (stereo not given) | -18 | 2 | 107 | 8 | -20 | -4 | nt
CC(C)c1ccc(NC(=O)c2cc([N+](=O)[O-])ccc2N2CCOCC2)cc1 | 2 | 0 | 117 | -2 | -8 | 74* | 24
COc1ccc2[nH]c(=O)c(CN(C(=O)NC3CCCCC3)C3CCCCC3)cc2c1 | -6 | 0 | 100 | 3 | 11 | 18 | nt
CC(C)n1c(CNC(=O)c2ccccc2F)nnc1SCC(=O)c1ccc(F)cc1 | 13 | 0 | nt | -1 | nt | 0 | nt
Cc1ccc(-n2nnnc2CNC(=O)c2ccc(Br)o2)cc1C | 4 | 0 | 98 | 0 | -6 | -6 | nt
COc1ccc(N2C(=O)C3ON(C4SC(=S)N(C)C4(C)C)C(c4ccc(Cl)cc4)C3C2=O)cc1 (stereo not given) | 1 | 0 | 96 | 3 | -23 | 71* | 31
